Experimental findings from PubChem BioAssay (Tox21) are described below.

Where “and” joins values, the source holds several entries; their conditions need not be identical. Equal values may be shown once. Inconclusive results are not listed. Some structures have more than one record in an assay (separate samples or runs), and their calls can disagree. Calls of active or inactive are those of the source. Unless noted, calls come from the whole dose curve; as a rule, active = well fitted curve in the direction sought with a large enough effect in the repeat runs; inconclusive = weak or mixed curves; inactive = no such curve, though single readings can be large; an effect the other way counts as inactive or inconclusive.

Assay [1] can be described thus: qHTS assay to identify small molecule agonists of the vitamin D receptor (VDR) signaling pathway - cell viability counter screen (AID 743224). Note: nearly all actives have a fitted effect of over 50% in size. Note: potency is the fitted concentration of half-maximal effect. Put shortly: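 Here cell health was gauged by luminescent ATP detection (CellTiter-Glo, 30 min RT) in VDR-bla cells that had been incubated with test compounds for 16 h at 37C and 5% CO2.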
On the technique in general: Quantitative high-throughput screening tests each substance at several concentrations.

Assay [2] in a line: qHTS assay to identify small molecule antagonists of the vitamin D receptor (VDR) signaling pathway - cell viability counter screen (AID 743225). Note: nearly all actives have a fitted effect of over 50% in size. Put shortly:
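Same-well multiplex: following 16 h treatment of HEK 293T cells carrying a UAS-driven beta-lactamase reporter with compound and agonist (3 nM final), and a 2 h FRET substrate step, CellTiter-Glo was added and luminescence read after 30 min.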

Assay [3] is described as follows: qHTS assay to identify small molecule agonists of the NFkB signaling pathway (AID 1159509; active = well fitted curve in the direction sought with a large enough effect in the signal ratio in the repeat runs, not every such curve was filed as active; the % refers to the signal ratio). Put shortly: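 NFkB-bla ME-180 cells with a beta-lactamase reporter under an NF-kB response element were plated overnight, treated with compounds in DMSO for 5 hr at 37 C, then loaded with FRET substrate for 1.5 hr at room temperature.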
Assay [4] in a line: qHTS assay to identify small molecule agonists of the endoplasmic reticulum stress response signaling pathway (AID 1159516; active = well fitted activation curve with a large enough effect in the signal ratio in the repeat runs, not every such curve was filed as active; the % refers to the signal ratio). The gist of the method:
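Reporter HeLa cells (ESRE-beta-lactamase) underwent 5 hr compound incubation at 37 C and 5% CO2 in quantitative HTS format. Detection followed 2 hr of FRET substrate loading at room temperature.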

Assay [5] in a line: qHTS assay to identify small molecule agonists of the endoplasmic reticulum stress response signaling pathway - cell viability counter screen (AID 1159517; calls by dose curve;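 note: HeLa cells carrying an ER stress response element beta-lactamase reporter; nearly all actives have a fitted effect of over 50% in size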). Put shortly: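 Counter-screen wells were identical to the reporter wells. Cells were plated at 1,500 per well and dosed for 5 hr, then read for luminescence 30 min after CellTiter-Glo addition.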
Assay [6] can be described thus: qHTS assay to identify small molecule antagonists of the retinoid-related orphan receptor gamma (ROR-gamma) signaling pathway - cell viability counter screen (AID 1159520). Note: nearly all actives have a fitted effect of over 50% in size. Note: potency is the fitted concentration of half-maximal effect. Put shortly:
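Tet-on ROR gamma CHO cells were given compounds for 2 hr, then doxycycline hyclate at 1 uM final, and incubated 16 hr at 37 C. Viability was measured as ATP content by CellTiter-Glo luminescence.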

Assay [7] is described as follows: qHTS assay to identify small molecule agonists of the AP-1 signaling pathway - cell viability counter screen (AID 1159525; calls by dose curve; note: nearly all actives have a fitted effect of over 55% in size). Put shortly: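 AP-1-bla ME-180 cells in Opti-MEM with 0.5% dialyzed FBS, compound exposure 5 h at 37 C in 15-point titration. Viability read in the same wells as ATP content by CellTiter-Glo luminescence, normalised to tetra-n-octylammonium bromide and DMSO controls.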

The nature of assay [8]: qHTS assay to identify small molecule agonists of the AP-1 signaling pathway (AID 1159526; calls by dose curve).
The target in assay [9] is Retinoic acid receptor RXR-alpha (Homo sapiens) (UniProt P19793). The assay can be described thus: qHTS assay to identify small molecule agonists of the RXR signaling pathway (AID 1159527; calls by dose curve; note: nearly all actives have a fitted effect of over 35% in size). Put shortly: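 Compounds in DMSO were added to RXR-alpha-UAS-bla HEK 293T cells kept in 2% charcoal-stripped serum, and incubated 16 hr at 37 C with 5% CO2. Reporter signal came from a 2 hr B/G FRET substrate step.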
Chain of Retinoic acid receptor RXR-alpha (Homo sapiens) (P19793 whole entry, looked up): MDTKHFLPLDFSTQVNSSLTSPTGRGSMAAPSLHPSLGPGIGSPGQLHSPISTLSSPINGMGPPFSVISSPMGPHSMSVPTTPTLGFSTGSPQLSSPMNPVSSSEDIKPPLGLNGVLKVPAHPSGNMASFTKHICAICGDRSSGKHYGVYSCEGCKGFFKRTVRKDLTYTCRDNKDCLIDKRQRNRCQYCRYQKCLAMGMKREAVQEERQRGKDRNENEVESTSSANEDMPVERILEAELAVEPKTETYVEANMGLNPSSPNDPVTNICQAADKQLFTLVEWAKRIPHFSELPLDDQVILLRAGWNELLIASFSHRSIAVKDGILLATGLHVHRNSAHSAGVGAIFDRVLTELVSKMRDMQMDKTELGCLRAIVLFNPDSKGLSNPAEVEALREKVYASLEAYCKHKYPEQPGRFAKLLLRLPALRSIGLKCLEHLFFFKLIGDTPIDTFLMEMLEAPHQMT

Assay [10] can be described thus: qHTS assay to identify small molecule agonists of the RXR signaling pathway - cell viability counter screen (AID 1159529). Note: nearly all actives have a fitted effect of over 50% in size. Note: potency is the fitted concentration of half-maximal effect. Put shortly: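 Counter screen: CellTiter-Glo luminescence. Cells: RXR-alpha-UAS-bla HEK 293T. Medium: 2% charcoal-stripped FBS. Treatment: 16 h, 37 C. Reagent incubation: 30 min, RT.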
Assay [11] in a line: qHTS assay to identify small molecule antagonists of the retinoid acid receptor (RAR) signaling pathway - cell viability counter screen (AID 1159551). Note: nearly all actives have a fitted effect of over 35% in size. Note: potency is the fitted concentration of half-maximal effect. Put shortly: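 Seed C3RL4 cells; next day add compound, then retinol to 1 uM final; incubate 6 h at 37 C; add CellTiter-Glo; read luminescence after 30 min at RT.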
Assay [12] is described as follows: qHTS assay to identify small molecule antagonists of the retinoic acid receptor (RAR) signaling pathway (AID 1159552; note: nearly all actives have a fitted effect of over 50% in size; note: potency is the fitted concentration of half-maximal effect). The gist of the method: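 Antagonism of retinol-induced RARE reporter activity was measured in C3RL4 cells. Exposure to compounds and 1 uM final retinol lasted 6 hr at 37 C, with luminescence as endpoint.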
Assay [13] in a line: qHTS assay to identify small molecule agonists of the retinoic acid receptor (RAR) signaling pathway (AID 1159553). Note: potency is the fitted concentration of half-maximal effect. The following applies: C3RL4 RARE luciferase reporter, agonist, 6 h; activation: at 73.3 µM (top of the series). The gist of the method: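 Activation of retinol signaling was monitored via a RARE luciferase reporter in C3RL4 cells. After 6 hr compound treatment at 37 C, detection reagent was added for 30 min at room temperature before luminescence reading.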

Assay [14] addresses Nuclear receptor ROR-gamma (Homo sapiens) (UniProt P51449). The assay can be described thus: qHTS assay to identify small molecule antagonists of the retinoid-related orphan receptor gamma (ROR-gamma) signaling pathway (AID 1159521). Put shortly: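 Inducible-expression reporter assay: doxycycline (1 uM final) switched on RORγ in CHO cells bearing a ROR response element-luciferase construct, with test compounds present from 2 h beforehand. Decreased luminescence after 16 h defined antagonist activity.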

On to `N#CCc1ccc(Cl)cc1Cl`, for which the Potency result in assay [1], in assay [2], in [3], in assay [4], in assay [5] and in [6] was “inactive” throughout. The Potency entry in assay [7], in [8], in [9], in assay [10], in assay [11] and in assay [12] was “inactive” throughout. Moreover, the Potency result in assay [13] is “inactive”.

Regarding `Oc1cc2c(cc1O)[C@H]1c3ccc(O)c(O)c3OC[C@@]1(O)C2`, the Potency result in [1], in assay [2], in [3], in assay [5], in assay [6] and in [7] was “inactive” throughout. Further, the Potency entry in assay [8], in assay [9], in assay [10], in [11] and in [12] was “inactive” throughout. Moreover, the Potency is 13.9 µM (active) in assay [14] and 55.1 µM (active) in [13].

Regarding `CC(C)Nc1cccnc1N1CCN(C(=O)c2cc3cc(NS(C)(=O)=O)ccc3[nH]2)CC1`, the Potency entry in [1], in [2], in assay [3], in assay [4], in assay [5] and in [6] was “inactive” throughout. Further, the Potency entry in assay [7], in assay [8], in assay [9], in assay [10], in assay [11] and in assay [12] was “inactive” throughout. Besides, the Potency entry in [13] was “inactive”.

With `N#CCCN(CCO)CCO`, the Potency result in assay [1], in assay [2], in assay [3], in assay [4], in assay [5] and in assay [6] was “inactive” each time. In addition, the Potency result in [7], in assay [10] and in assay [11] was “inactive” throughout.

For `CCCCCCNC(=O)n1cc(F)c(=O)[nH]c1=O`, the Potency result in assay [1], in assay [3], in assay [4], in assay [5], in assay [6] and in assay [7] was “inactive” in each case. Moreover, the Potency result in assay [8], in assay [10], in assay [12] and in [13] was “inactive” in each case.

For the molecule `COc1ccccc1N1CCN(CCCCNC(=O)c2ccc(-c3ccc(C(C)=O)cc3)cc2)CC1`, the Potency result in [1], in assay [2], in assay [3], in assay [4], in assay [5] and in assay [6] was “inactive” throughout. Moreover, the Potency result in assay [7], in [8], in [10], in assay [11], in assay [12] and in assay [13] was “inactive” in each case.

As for `CCCCCCCCCI`, the Potency entry in assay [1], in [2], in assay [3], in [4], in [5] and in [6] was “inactive” in each case. Besides, the Potency result in assay [7], in assay [10], in assay [11], in [12] and in [13] was “inactive” each time.

As for `C[C@@H](O[C@H]1OCCN(Cc2n[nH]c(=O)[nH]2)[C@H]1c1ccc(F)cc1)c1cc(C(F)(F)F)cc(C(F)(F)F)c1`, the Potency in assay [1] was 23.7 µM (active); in assay [6], 26.6 µM (active); in [10] it was 19 µM (active); in assay [12], 26.6 µM (active). Further, the Potency entry in [3] and in [4] was “inactive” each time.

Consider `CC(=O)Nc1cc(S(=O)(=O)O)cc2cc(S(=O)(=O)O)c(N=Nc3ccccc3)c(O)c12`, for which the Potency result in [1], in assay [2], in assay [3], in assay [4], in [5] and in [7] was “inactive” in each case. In addition, the Potency entry in [8], in assay [10], in [12] and in assay [13] was “inactive” in each case. In addition, the Potency in assay [11] is 24.3 µM (active).

For `C[C@]12CC[C@@H]3c4ccc(O)cc4CC[C@H]3[C@@H]1CC[C@@H]2OC(=O)CCC1CCCC1`, the Potency in [1] was 43.6 µM (active) and inactive; in assay [6], 43.3 µM (active); in [10] it was 49 µM (active) and 26.8 µM (active); in assay [12] it was 61.1 µM (active) and inactive. Besides, the Potency result in assay [2], in [3], in assay [4], in assay [5] and in [11] was “inactive” each time.

Consider `C[C@@H](CN(C)C)CN1c2ccccc2Sc2ccccc21`, for which the Potency result in assay [1], in assay [2], in [3], in assay [4], in assay [5] and in assay [7] was “inactive” each time. Further, the Potency entry in [11] is “inactive”. For the same molecule, the Potency in assay [14] was 26.6 µM (active).
